Drawing on ChEMBL document CHEMBL3988442, “University of Dundee, Small-Polar-MMV Screening Library” (2021), this text covers Percent Effect for five compounds.

What all share (design): scale not given: direction of the effect not stated beside the values
For assay [1], the target named is Protein translocase subunit SecA (Escherichia coli (strain K12)) (UniProt P10408). Briefly: Assay to Identify E. coli SecA ATPase Inhibitors. The following applies: 30 µM. Type of assay: functional.
Assay [2] concerns the target T1, Ubiquitin-activating enzyme e1, putative (Leishmania donovani (strain BPK282A1)) (UniProt E9BSI1).
T1 sequence (whole entry): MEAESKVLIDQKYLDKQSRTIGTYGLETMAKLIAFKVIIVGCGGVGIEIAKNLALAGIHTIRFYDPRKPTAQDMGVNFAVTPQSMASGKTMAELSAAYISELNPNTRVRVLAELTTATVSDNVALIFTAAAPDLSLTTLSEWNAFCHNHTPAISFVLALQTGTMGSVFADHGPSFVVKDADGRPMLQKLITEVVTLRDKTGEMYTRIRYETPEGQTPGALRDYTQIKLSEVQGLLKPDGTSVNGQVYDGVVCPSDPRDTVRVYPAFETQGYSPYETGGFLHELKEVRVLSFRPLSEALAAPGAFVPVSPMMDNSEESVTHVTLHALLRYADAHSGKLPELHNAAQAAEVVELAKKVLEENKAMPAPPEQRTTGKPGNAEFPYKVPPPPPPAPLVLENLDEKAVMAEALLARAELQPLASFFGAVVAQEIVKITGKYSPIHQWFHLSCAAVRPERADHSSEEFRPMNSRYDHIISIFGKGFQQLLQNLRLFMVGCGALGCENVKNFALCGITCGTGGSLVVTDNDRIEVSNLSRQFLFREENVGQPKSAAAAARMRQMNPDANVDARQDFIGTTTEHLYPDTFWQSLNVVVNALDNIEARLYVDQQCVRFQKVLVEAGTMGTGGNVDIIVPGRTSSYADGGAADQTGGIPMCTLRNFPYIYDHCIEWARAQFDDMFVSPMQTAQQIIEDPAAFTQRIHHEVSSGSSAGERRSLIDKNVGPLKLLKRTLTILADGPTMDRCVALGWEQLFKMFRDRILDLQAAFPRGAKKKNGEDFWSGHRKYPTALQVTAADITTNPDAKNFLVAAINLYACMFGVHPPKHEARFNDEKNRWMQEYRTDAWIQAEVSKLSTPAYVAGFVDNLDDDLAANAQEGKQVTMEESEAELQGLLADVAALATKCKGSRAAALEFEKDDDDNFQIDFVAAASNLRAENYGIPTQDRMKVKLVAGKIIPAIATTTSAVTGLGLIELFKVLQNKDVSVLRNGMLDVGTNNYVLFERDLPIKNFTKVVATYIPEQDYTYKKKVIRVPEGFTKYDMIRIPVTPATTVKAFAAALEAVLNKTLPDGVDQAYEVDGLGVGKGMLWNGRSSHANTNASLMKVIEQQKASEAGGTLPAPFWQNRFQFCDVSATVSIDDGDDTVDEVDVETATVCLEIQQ
Put plainly: Leishmania donovani Ubiquitin Activating Enzyme (LdE1). It is filed as functional. The following applies: 30 µM.

The target in assay [3] is AMP-activated protein kinase, AMPK (Homo sapiens) (UniProt P54646+O43741+P54619+Q9UGJ0+Q9Y478+Q13131+Q9UGI9). Put plainly: AMP-dependent Kinase enzyme assay. An in vitro enzyme assay that detects ADP turnover that is directly proportional to AMPK activity. This uses naive AMPK that is activated during the assay with MK-8722. The following applies: 30 µM. Type of assay: functional.

The target of assay [4] is Sialic acid-binding Ig-like lectin 9 (Homo sapiens) (UniProt Q9Y336). Put plainly: Hs-Siglec9 ALPHAscreen SOP 20170721. The following applies: 10 µM. Background: Alpha assays give light when donor and acceptor beads are brought close together.
For assay [5], the system named is Trypanosoma cruzi. Briefly: Trypanosoma cruzi phosphomannomutase and mannose-1-phosphate guanylyltransferase assay. The following applies: 10 µM. It is filed as functional.
Assay [6] concerns the target T2, Arginase-2, mitochondrial (Homo sapiens) (UniProt P78540).
T2 sequence (whole entry): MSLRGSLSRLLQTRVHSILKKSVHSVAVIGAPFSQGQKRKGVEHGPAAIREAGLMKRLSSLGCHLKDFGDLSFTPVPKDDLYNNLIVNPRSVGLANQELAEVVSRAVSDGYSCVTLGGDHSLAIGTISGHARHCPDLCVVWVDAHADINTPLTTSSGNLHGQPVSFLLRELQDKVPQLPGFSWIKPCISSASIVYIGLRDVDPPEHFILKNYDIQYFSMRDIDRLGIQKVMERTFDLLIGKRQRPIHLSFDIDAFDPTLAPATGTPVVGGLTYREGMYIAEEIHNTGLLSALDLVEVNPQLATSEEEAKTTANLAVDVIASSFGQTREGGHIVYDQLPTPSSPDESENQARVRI
Briefly: in vitro enzyme assay to detect the production of urea directly proportional to the activity of Arginase II. Also: in the data most compounds retested in dose-response had high values. Type of assay: functional. As to conditions: 33.3 µM.

The target in assay [7] is T3, Proteasome subunit beta (Trypanosoma cruzi) (UniProt O96673).
T3 sequence (whole entry): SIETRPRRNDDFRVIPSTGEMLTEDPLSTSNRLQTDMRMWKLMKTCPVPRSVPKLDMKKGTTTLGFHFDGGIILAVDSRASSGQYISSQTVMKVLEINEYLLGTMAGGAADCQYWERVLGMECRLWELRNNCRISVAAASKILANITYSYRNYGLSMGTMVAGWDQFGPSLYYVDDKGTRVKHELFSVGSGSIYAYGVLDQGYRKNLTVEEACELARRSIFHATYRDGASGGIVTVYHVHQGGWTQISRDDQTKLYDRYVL
Briefly: Trypanosoma cruzi proteasome chymotrypsin-like activity (TcProtChymo) assay. Also: in the data most compounds retested in dose-response had high values. Type of assay: functional. The following applies: 9.37 µM.

For assay [8], the species on record is Homo sapiens. Briefly: To identify inhibition of the IFN signalling (Jak-Stat) pathway via expression of an eGFP reporter gene under the control of an IFN-stimulated response element (ISRE) containing MxA promoter. It is filed as functional. The following applies: 30 µM. In general terms: A reporter such as luciferase makes a cellular process visible.
In assay [9] the target is T4, Tyrosyl-tRNA synthetase, putative (Trypanosoma cruzi (strain CL Brener)) (UniProt Q4DSP6).
T4 sequence (whole entry): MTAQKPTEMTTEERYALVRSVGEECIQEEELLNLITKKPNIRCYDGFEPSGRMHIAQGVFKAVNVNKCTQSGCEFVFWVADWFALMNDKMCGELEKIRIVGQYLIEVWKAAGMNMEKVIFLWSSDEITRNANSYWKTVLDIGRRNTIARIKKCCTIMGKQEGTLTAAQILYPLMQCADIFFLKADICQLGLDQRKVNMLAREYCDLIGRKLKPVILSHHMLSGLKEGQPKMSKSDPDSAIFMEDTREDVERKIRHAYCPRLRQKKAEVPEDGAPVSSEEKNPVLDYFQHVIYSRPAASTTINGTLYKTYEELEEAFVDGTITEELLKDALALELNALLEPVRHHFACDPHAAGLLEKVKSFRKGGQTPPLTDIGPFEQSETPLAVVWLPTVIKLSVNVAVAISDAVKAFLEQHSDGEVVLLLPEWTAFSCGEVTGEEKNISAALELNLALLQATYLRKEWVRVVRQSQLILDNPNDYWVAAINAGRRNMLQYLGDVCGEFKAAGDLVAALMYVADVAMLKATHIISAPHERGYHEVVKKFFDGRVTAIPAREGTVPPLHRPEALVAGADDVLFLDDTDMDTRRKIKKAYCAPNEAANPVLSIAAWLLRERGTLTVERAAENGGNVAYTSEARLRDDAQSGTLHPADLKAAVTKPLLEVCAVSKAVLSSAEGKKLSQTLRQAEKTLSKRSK
Put plainly: Trypanosoma cruzi tyrosyl tRNA synthetase (TcYRS) _High Tyrosine SOP. Also: in the data most compounds retested in dose-response had high values. As to conditions: 30 µM. Type of assay: functional.

Assay [10] deals with T4, Tyrosyl-tRNA synthetase, putative (Trypanosoma cruzi (strain CL Brener)). Briefly: Trypanosoma cruzi tyrosyl tRNA synthetase (TcYRS) SOP. It is filed as functional. The following applies: 30 µM.
Assay [11] concerns the target Chromo domain-containing protein 1 (Saccharomyces cerevisiae (strain ATCC 204508 / S288c) (Baker's yeast)) (UniProt P32657). Put plainly: ScCHD-1 Enzyme Inhibition Assay. Also: in the data most compounds retested in dose-response had high values. The following applies: 30 µM. Type of assay: functional.
The test system of assay [12] is N/A. Briefly: Trypanosoma cruzi proteasome luciferase counter-screen. It is filed as functional. As to conditions: 9.37 µM. (In general: A counterscreen serves to expose hits that act by an unwanted route or on another target.)

Structures are written as SMILES. Where “and” joins values, the source holds several entries; their conditions need not be identical. Equal values may be shown once. For some assays here: Entries with a potency or affinity are not part of this list.

Sequence of Protein translocase subunit SecA (Escherichia coli (strain K12)) (P10408 whole entry): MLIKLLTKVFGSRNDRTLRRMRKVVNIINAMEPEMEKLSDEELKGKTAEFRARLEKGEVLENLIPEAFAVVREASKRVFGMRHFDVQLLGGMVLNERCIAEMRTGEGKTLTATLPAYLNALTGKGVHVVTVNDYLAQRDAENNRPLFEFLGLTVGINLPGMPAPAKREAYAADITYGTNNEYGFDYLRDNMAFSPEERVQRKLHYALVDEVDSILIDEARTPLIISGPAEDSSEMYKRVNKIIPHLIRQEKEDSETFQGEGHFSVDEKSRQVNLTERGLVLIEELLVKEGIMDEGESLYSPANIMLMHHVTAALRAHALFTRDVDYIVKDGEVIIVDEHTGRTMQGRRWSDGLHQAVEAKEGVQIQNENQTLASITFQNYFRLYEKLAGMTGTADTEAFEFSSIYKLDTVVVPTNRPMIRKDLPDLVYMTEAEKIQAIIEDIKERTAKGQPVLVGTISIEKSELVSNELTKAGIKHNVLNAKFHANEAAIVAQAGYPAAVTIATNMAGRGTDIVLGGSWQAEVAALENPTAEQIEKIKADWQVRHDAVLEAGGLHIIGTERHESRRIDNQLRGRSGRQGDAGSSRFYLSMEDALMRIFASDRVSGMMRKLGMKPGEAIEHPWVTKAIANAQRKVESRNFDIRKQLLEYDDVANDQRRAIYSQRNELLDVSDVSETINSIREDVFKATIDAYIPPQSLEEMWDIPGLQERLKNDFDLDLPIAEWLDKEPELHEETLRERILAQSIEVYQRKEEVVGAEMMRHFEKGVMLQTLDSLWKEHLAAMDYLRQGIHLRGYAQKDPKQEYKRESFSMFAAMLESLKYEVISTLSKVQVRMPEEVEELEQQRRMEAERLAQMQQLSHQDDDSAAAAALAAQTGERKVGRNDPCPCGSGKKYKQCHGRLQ
Sequence of Sialic acid-binding Ig-like lectin 9 (Homo sapiens) (Q9Y336 whole entry): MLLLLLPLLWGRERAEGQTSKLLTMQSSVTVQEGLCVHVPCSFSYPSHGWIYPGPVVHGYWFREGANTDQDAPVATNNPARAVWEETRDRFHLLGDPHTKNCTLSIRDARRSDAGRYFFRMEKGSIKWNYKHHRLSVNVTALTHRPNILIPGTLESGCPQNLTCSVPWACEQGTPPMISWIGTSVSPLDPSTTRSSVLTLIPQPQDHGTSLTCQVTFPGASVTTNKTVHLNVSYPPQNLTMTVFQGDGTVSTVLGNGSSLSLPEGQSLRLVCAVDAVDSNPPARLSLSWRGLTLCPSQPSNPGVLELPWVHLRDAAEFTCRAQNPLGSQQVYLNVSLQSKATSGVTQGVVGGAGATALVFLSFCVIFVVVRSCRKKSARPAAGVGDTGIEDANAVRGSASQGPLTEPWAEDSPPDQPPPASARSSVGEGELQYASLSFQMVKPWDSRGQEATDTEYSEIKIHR
Sequence of Chromo domain-containing protein 1 (Saccharomyces cerevisiae (strain ATCC 204508 / S288c) (Baker's yeast)) (P32657 whole entry, the tested form may be a part): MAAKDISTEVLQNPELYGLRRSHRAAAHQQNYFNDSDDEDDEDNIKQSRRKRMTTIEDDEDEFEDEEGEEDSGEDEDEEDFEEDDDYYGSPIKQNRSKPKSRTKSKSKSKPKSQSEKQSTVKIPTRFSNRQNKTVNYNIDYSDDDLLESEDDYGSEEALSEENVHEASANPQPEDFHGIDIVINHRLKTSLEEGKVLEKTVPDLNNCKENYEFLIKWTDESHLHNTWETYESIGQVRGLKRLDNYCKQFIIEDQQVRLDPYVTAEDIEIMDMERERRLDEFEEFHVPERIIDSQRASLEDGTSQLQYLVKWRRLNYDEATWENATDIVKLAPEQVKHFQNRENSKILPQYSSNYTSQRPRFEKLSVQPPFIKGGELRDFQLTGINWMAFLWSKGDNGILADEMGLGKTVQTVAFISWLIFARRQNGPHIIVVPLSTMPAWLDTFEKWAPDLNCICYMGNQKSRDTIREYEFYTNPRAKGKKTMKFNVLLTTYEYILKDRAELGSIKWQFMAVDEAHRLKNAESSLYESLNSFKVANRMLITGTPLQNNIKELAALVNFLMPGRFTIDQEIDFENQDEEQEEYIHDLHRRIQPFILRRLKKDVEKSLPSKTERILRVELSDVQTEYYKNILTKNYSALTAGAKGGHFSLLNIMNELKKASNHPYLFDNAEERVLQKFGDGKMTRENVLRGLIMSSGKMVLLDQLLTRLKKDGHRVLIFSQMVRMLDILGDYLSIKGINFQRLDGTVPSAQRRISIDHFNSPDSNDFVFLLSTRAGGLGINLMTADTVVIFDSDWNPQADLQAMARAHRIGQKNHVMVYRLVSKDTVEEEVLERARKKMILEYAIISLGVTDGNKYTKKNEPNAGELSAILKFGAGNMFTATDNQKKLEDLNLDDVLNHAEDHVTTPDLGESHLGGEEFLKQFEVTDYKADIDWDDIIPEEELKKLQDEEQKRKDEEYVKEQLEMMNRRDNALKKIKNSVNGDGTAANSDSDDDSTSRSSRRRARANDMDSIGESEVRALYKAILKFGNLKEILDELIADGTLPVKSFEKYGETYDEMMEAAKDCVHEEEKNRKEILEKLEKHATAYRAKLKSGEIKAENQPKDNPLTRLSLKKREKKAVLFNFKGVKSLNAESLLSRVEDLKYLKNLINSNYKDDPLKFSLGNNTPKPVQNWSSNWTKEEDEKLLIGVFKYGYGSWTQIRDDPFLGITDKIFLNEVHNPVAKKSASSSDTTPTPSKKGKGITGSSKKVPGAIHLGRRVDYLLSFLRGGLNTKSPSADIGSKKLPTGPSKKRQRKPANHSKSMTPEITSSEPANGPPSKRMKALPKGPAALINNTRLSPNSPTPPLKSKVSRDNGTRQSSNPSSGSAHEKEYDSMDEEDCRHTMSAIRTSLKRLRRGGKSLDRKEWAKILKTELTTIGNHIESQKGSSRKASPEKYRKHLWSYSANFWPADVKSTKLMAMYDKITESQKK

With `CNS(=O)(=O)c1ccc(C(=O)NCCNc2ncccn2)cc1`, the Percent Effect in assay [1] is -3.65%; in [2], 10.5%; in assay [3], -2.1%; in assay [4], -1.6%; in assay [5], -2.52%; in assay [6], -1.08%. The Percent Effect in assay [7] was 7.36%; in [8], -4.68%; in [9], 6.4%; in [10], 23.5%; in assay [11], -3.3%.

Regarding `CC(C)c1cc2c(O)nc(CSCC(=O)O)nc2s1`, the Percent Effect in assay [1] was -4.64%; in assay [2], 6.67%; in assay [3] it was 7.73%; in assay [4], 3.74%; in assay [5], 3.93%; in [6], -2.99%. For the same compound, the Percent Effect was 70.5% and 64.5% and 63.5% in assay [7]; 32% and 29.1% in assay [12]; 1.31% in [8]; 4.23% in [9]; 10.3% in assay [10]; -9.79% in assay [11].

Regarding `COCC1CCN(C(=O)c2cccc(S(=O)(=O)NCC3(C)COC3)c2)C1` (stereo unspecified), the Percent Effect in [1] is -8.36%; in assay [2] it was 5.41%; in assay [3], 0.667%; in assay [4], 24.4%; in [5], 1.07%; in [6] it was 3.23%. Also, the Percent Effect is 1.63% in assay [7]; 9.82% in assay [8]; 6.45% in assay [9]; 13.6% in assay [10]; -4.61% in assay [11].

Consider `Cc1cc(C(=O)N[C@@H]2CCNC[C@H]2O)ccc1Cl`, for which the Percent Effect in assay [1] is -1.58%; in assay [2], 5.41%; in assay [3], 1.58%; in assay [4] it was 10.1%; in assay [5], 6.56%; in assay [6], -1.91%. Moreover, the Percent Effect is 11.4% in [7]; -9.87% in [8]; 6.88% in [9]; 4.88% in assay [10]; -2.88% in assay [11].

Consider `CCn1cnnc1CNC(=O)NC(C)C(C)C` (stereo unspecified), for which the Percent Effect is -4.76% in assay [1]; 13% in [2]; 3.19% in assay [3]; 7.03% in assay [4]; -4.68% in assay [5]; 0% in assay [6]. Besides, the Percent Effect was 12.5% in assay [7]; 22.8% in assay [8]; 2.91% in [9]; 7.32% in [10]; -1.46% in assay [11].
